# “And” between values parts separate entries of the source, which are not always exact repeats. Equal values may be shown once. About 2,000 (36%) of roughly 5,500 compounds were called active. Roughly 18% stayed inconclusive and do not appear here. The list shows a part of the results. Unmarked numbers belong to inactive results. Rule as the data show it: active = normalized growth mostly below about 0.91 (no sharp cut-off); inconclusive = no clear call, values can overlap the other calls; inactive = mostly above about 0.92.
# Assay: chemical genetic growth profiling, strain panel (AID 1159580);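 also: tested at 20 µM; growth read once vehicle control cultures reached saturation at 30 °C; 1 = growth at the plate median or of vehicle wells; lower values mean less growth of the strain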
# Conditions: S. cerevisiae deletion strains, growth OD
compound,measurement,setting,value
COC(=O)Nc1nc2ccc(C(=O)c3ccccc3)cc2[nH]1,normalized growth,"locus YAL013W, strain DEP1, active compounds read low",1.02
same,normalized growth,"locus YAL021C, strain ccr4, active compounds read low",0.95
same,normalized growth,"locus YAL026C, strain drs2, active compounds read low",0.963
same,normalized growth,"locus YAL030W, strain snc1, active compounds read low",0.983
same,normalized growth,"locus YBL061C, strain skt5, active compounds read low",0.903 (active)
same,normalized growth,"locus YBR009C, strain hhf1, active compounds read low",0.898 (active)
same,normalized growth,"locus YBR021W, strain FUR4, active compounds read low",0.97
same,normalized growth,"locus YBR023C, strain chs3, active compounds read low",0.913 (active)
same,normalized growth,"locus YBR171W, strain sec66, active compounds read low",1.01
same,normalized growth,"locus YBR229C, strain ROT2, active compounds read low",1.02
same,normalized growth,"locus YBR231C, strain swc5, active compounds read low",0.261 (active)
same,normalized growth,"locus YBR279W, strain paf1, active compounds read low",0.958
same,normalized growth,"locus YCL011C, strain gbp2, active compounds read low",0.962
same,normalized growth,"locus YCL016C, strain dcc1, active compounds read low",0.902 (active)
same,normalized growth,"locus YCL029C, strain bik1, active compounds read low",0.781 (active)
same,normalized growth,"locus YCL069W, strain vba3, active compounds read low",0.98
same,normalized growth,"locus YCR088W, strain abp1, active compounds read low",0.977
same,normalized growth,"locus YDL005C, strain med2, active compounds read low",0.959
same,normalized growth,"locus YDL035C, strain GPR1, active compounds read low",0.967
same,normalized growth,"locus YDL040C, strain nat1, active compounds read low",0.992
same,normalized growth,"locus YDL074C, strain BRE1, active compounds read low",0.924
same,normalized growth,"locus YDL101C, strain DUN1, active compounds read low",1.03
same,normalized growth,"locus YDL134C, strain PPH21, active compounds read low",1.01
same,normalized growth,"locus YDL185W, strain tfp1, active compounds read low",1.04
same,normalized growth,"locus YDL192W, strain arf1, active compounds read low",0.99
same,normalized growth,"locus YDR001C, strain nth1, active compounds read low",0.976
same,normalized growth,"locus YDR069C, strain doa4, active compounds read low",0.952
same,normalized growth,"locus YDR101C, strain arx1, active compounds read low",0.998
same,normalized growth,"locus YDR137W, strain rgp1, active compounds read low",0.84 (active)
same,normalized growth,"locus YDR150W, strain NUM1, active compounds read low",1.01
same,normalized growth,"locus YDR159W, strain sac3, active compounds read low",0.861 (active)
same,normalized growth,"locus YDR162C, strain NBP2, active compounds read low",1.01
same,normalized growth,"locus YDR195W, strain ref2",0.979
same,normalized growth,"locus YDR297W, strain sur2, active compounds read low",0.963
same,normalized growth,"locus YDR318W, strain mcm21, active compounds read low",0.954
same,normalized growth,"locus YDR334W, strain swr1, active compounds read low",0.627 (active)
same,normalized growth,"locus YDR335W, strain msn5, active compounds read low",0.99
same,normalized growth,"locus YDR388W, active compounds read low",0.982
same,normalized growth,"locus YDR392W, strain spt3, active compounds read low",0.805
same,normalized growth,"locus YDR502C, strain sam2, active compounds read low",0.958
same,normalized growth,"locus YEL003W, strain gim4, active compounds read low",0.173 (active)
same,normalized growth,"locus YEL037C, strain rad23, active compounds read low",0.981
same,normalized growth,"locus YEL061C, strain CIN8 (second series), active compounds read low",0.976
same,normalized growth,"locus YEL061C, strain CIN8, active compounds read low",1
same,normalized growth,"locus YER015W, strain faa2, active compounds read low",0.974
same,normalized growth,"locus YER016W, strain bim1, active compounds read low",0.935
same,normalized growth,"locus YER110C, active compounds read low",1.02
same,normalized growth,"locus YER111C, strain swi4, active compounds read low",0.997
same,normalized growth,"locus YER155C, strain BEM2 (second series), active compounds read low",0.896
same,normalized growth,"locus YER155C, strain BEM2, active compounds read low",0.981
same,normalized growth,"locus YER167W, strain BCK2, active compounds read low",0.94
same,normalized growth,"locus YFR010W, strain ubp6, active compounds read low",0.98
same,normalized growth,"locus YGL078C, strain dbp3, active compounds read low",0.974
same,normalized growth,"locus YGL086W, strain mad1, active compounds read low",0.999
same,normalized growth,"locus YGL167C, strain pmr1, active compounds read low",0.979
same,normalized growth,"locus YGL173C, strain kem1, active compounds read low",0.981
same,normalized growth,"locus YGL227W, strain vid30, active compounds read low",0.977
same,normalized growth,"locus YGL240W, strain doc1, active compounds read low",0.812 (active)
same,normalized growth,"locus YGL248W, strain PDE1, active compounds read low",0.99
same,normalized growth,"locus YGL253W, strain hxk2, active compounds read low",0.951
same,normalized growth,"locus YGR078C, strain PAC10, active compounds read low",0.0909 (active)
same,normalized growth,"locus YGR135W, strain pre9, active compounds read low",0.948
same,normalized growth,"locus YGR229C, strain SMI1, active compounds read low",0.775 (active)
same,normalized growth,"locus YGR252W, strain gcn5, active compounds read low",0.916
same,normalized growth,"locus YHR013C, strain ard1, active compounds read low",1
same,normalized growth,"locus YHR027C, strain rpn1, active compounds read low",0.931
same,normalized growth,"locus YHR030C, strain SLT2, active compounds read low",1.01 and 0.956
same,normalized growth,"locus YHR079C, strain IRE1 (second series), active compounds read low",0.999
same,normalized growth,"locus YHR079C, strain IRE1, active compounds read low",0.937
same,normalized growth,"locus YHR094C, strain hxt1, active compounds read low",1
same,normalized growth,"locus YHR129C, strain ARP1, active compounds read low",0.969
same,normalized growth,"locus YHR142W, strain chs7, active compounds read low",0.872 (active)
same,normalized growth,"locus YHR200W, strain rpn10, active compounds read low",0.917 (active)
same,normalized growth,"locus YIL066C, strain RNR3, active compounds read low",1.01
same,normalized growth,"locus YIL073C, strain SPO22, active compounds read low",0.998
same,normalized growth,"locus YIL125W, strain kgd1, active compounds read low",0.971
same,normalized growth,"locus YIR030C, strain dcg1, active compounds read low",1
same,normalized growth,"locus YJL092W, strain hpr5, active compounds read low",0.965
same,normalized growth,"locus YJL095W, strain BCK1 (second series), active compounds read low",0.996
same,normalized growth,"locus YJL095W, strain BCK1, active compounds read low",1.06 and 0.938
same,normalized growth,"locus YJL115W, strain asf1, active compounds read low",0.977
same,normalized growth,"locus YJL129C, strain trk1, active compounds read low",0.906
same,normalized growth,"locus YJL134W, strain LCB3, active compounds read low",1
same,normalized growth,"locus YJL154C, strain vps35, active compounds read low",0.981
same,normalized growth,"locus YJL164C, strain tpk1, active compounds read low",0.957
same,normalized growth,"locus YJL166W, strain qcr8, active compounds read low",0.868 (active)
same,normalized growth,"locus YJL168C, strain set2, active compounds read low",1
same,normalized growth,"locus YJL187C, strain SWE1 (second series), active compounds read low",1.01
same,normalized growth,"locus YJL187C, strain SWE1, active compounds read low",0.934
same,normalized growth,"locus YJR043C, strain POL32, active compounds read low",0.867
same,normalized growth,"locus YJR066W, strain TOR1, active compounds read low",0.819 (active)

# — PubChem BioAssay AID1159580 (chemical genetic matrix, 2015)
